A selection: hits, their analogues and other compounds. The true share with any hit is near 2.9%.
NadD block: inhibitors of S. aureus NadD, primary screen, biochemical, colorimetric, uHTS. AID 602399, 2012. 0.78% of 360,000 active. inhibition, % at 20 µM. purified NadD enzyme, colorimetric absorbance read-out. Nicotinate-nucleotide adenylyltransferase NadD (Staphylococcus aureus N315); in the data active means inhibition above about 26%
PP1 counter: PP1-alpha phosphatase inhibitors, primary screen, counter-screen for PP5 inhibitor project, biochemical, fluorescence, OMFP substrate, single point; 0.9% of 320,000 active; purified PP1alpha; Serine/threonine-protein phosphatase PP1-alpha catalytic subunit (Homo sapiens), P62136; inhibition, % at 6.7 µM;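 active means inhibition above the mean inhibition of all tested compounds plus 3 SD, computed separately for each screening campaign, cut at about 15% in these data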
Target sequence (P62136 whole entry, looked up): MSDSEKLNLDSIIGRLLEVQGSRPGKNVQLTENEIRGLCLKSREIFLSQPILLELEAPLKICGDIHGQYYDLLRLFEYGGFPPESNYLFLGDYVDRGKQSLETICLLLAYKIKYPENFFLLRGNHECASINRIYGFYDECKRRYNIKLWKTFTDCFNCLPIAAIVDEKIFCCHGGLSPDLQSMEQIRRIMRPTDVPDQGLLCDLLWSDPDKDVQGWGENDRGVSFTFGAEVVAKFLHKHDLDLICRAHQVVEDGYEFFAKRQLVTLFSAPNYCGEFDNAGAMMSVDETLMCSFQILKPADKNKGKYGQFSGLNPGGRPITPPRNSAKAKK
B2AR ag: beta2AR agonists driving receptor internalization, primary screen, cell-based, FAP fluorogen, flow cytometry; AID 504454, 2011; Beta-2 adrenergic receptor (Homo sapiens), P07550; 0.43% of 340,000 active; response, % (test concentration not listed); Am2.2-beta2AR cells;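 active means response above a set limit, near 3 SD of response in nonfluorescent compounds, cut at about 42% in these data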
GRK2 inh: compounds blocking aptamer binding on GRK2 – biochemical, human GRK2, bead flow cytometry, HTS, primary screen; Beta-adrenergic receptor kinase 1 (Homo sapiens), P25098; FAM-aptamer displacement from GRK2; inhibition of aptamer binding, % at 10 µM; 0.59% of 330,000 active;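 active means inhibition of aptamer binding above 40%, roughly 3 SD of noise, on plates passing a quality check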;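 further: median bead fluorescence of bound FAM aptamer so fluorescent compounds give negative values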
Exocytosis inh: LAMP-1 surface exposure blockers, TALL-104 cells – cell-based, flow cytometry, MLPCN library, primary screen | TALL-104 LAMP-1 surface exposure; cells stimulated with thapsigargin and PMA | inhibition, % at 10 µM | 0.66% of 360,000 active;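 active means inhibition above about 55%, limit read from the data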
NadD inh conf: inhibitors of S. aureus NadD, confirmation, biochemical, colorimetric, single concentration; purified S. aureus NadD, colorimetric enzyme assay; 13% of 2,000 active; inhibition, % at 20 µM; shares compounds with NadD block; in the data active means inhibition mostly above about 42%, no sharp cut-off; inactive means mostly below about 42%
* = called active by the depositor; . = not tested or not shown; ! = not active in a repeat.

SMILES | NadD block | PP1 counter | B2AR ag | GRK2 inh | Exocytosis inh | NadD inh conf
NC(=O)[C@H]1CC2(CC(c3cccc(NC(=O)CC(c4ccccc4)c4ccccc4)c3)=NO2)CN1C(=O)C(c1ccccc1)c1ccccc1 (some centres undefined) | 33* | 17* | 3 | 0 | -2 | 27
CCOC(=O)[C@]12CCCC=C1N(Cc1cccc3ccccc13)C(=O)[C@H](CC(=O)NCCCOC)C2 | -1 | . | . | . | -3 | .
Cc1ccc(C)n1NC(=O)c1ccc(Cl)cc1Cl | 34* | 11 | 3 | 1 | 5 | 27
O=C(c1ccc(OCCN2CCCCC2)cc1)c1c(-c2ccc(O)cc2)sc2cc(O)ccc12 | 33* | 16*! | 14 | 0 | 28 | -3
COc1ccc(C(=O)NNC(=S)NC(=O)c2cc(-c3ccccc3)nc3ccccc23)cc1 | 49* | -2 | -1 | 0 | 4 | 68*
O=C(/C=C/c1ccco1)Oc1cc(Br)cc(/C=N/NC(=O)c2ccccc2O)c1 | 38* | 4 | 22 | 0 | 78* | 36
O=C(CN1C(=O)/C(=C/c2ccc(Cl)cc2)SC1=S)NC1C=CS(=O)(=O)C1 (centres undefined) | 5 | -7 | 2 | 0 | -2 | .
CCOC(=O)C1CCCCN1S(=O)(=O)c1ccc2c(c1)CC(C)N2C(=O)C1CCC1 (centres undefined) | -2 | -2 | 5 | 1 | 1 | .
N#C/C(=C\c1ccc(Oc2ccc(C(F)(F)F)cc2[N+](=O)[O-])cc1)c1nc2ccccc2[nH]1 | 40* | 10 | 0 | 0 | 0 | 11
CC1CCCCC1NC(=O)COC(=O)c1c2c(nc3ccccc13)/C(=C/c1ccco1)CC2 (centres undefined) | 85* | 12 | -30 | 6 | -1 | 42
COc1cc(NC(=O)COc2ccc3c(C)cc(=O)oc3c2C)cc(OC)c1OC | 6 | -6 | 11 | 0 | -10 | .
O=C(NC(=S)Nc1cccc(S(=O)(=O)NC2=NCCC2)c1)c1cc(-c2ccco2)nc2ccccc12 | 41* | 9 | 33 | 0 | -1 | 52*
COc1cc(C(=O)NCc2nnc(SCC(=O)Nc3cccc(C(F)(F)F)c3)o2)cc(OC)c1OC | -2 | -1 | -7 | 0 | -3 | .
COc1cc(CC(=O)N2CCN(S(=O)(=O)c3ccc(C)cc3)CC2)cc(OC)c1OC | -2 | . | -12 | 7 | 8 | .
Cc1ccc(C)c(NC(=S)c2ccc3ccccc3n2)c1 | 3 | 0 | -2 | 0 | -1 | .
Cc1ccc(NC(=O)C(C)OC(=O)c2cc(=O)[nH]c3ccccc23)cc1S(=O)(=O)N1CCOCC1 (centres undefined) | 35* | . | 11 | . | -2 | 41
O=C(CNc1cccc2ccccc12)N/N=C/C(Br)=C/c1ccccc1 | 45* | 3 | 2 | 0 | 7 | 24
O=C(N[C@@H](Cc1ccccc1)C(=O)OCc1ccccc1)c1nc[nH]c1C(=O)N1CCN(c2ccccc2)CC1 | 30* | 11 | 25 | 0 | 0 | 16
COc1ccc(S(=O)(=O)N(C)C[C@@H]2OCCCC[C@H](C)Oc3ccc(NC(=O)Nc4ccc(C(F)(F)F)cc4)cc3C(=O)N([C@H](C)CO)C[C@H]2C)cc1 | 30* | . | . | . | -1 | -3
CCCCCCc1cc2cc(S(=O)(=O)c3ccc(Cl)cc3)c(=O)oc2cc1O | 36* | 0 | 5 | 3 | -5 | 2
Cn1c(=O)[nH]c(=O)c2c1nc(N1CCCCCC1)n2CCOc1ccccc1 | 0 | 5 | -12 | 0 | 2 | .
CCC(C)n1c(NC(=O)c2ccccc2)c(C#N)c2nc3ccccc3nc21 (centres undefined) | 41* | 5 | -33 | 3 | 8 | 31
O=C(CCN1C(=O)/C(=C\c2cccs2)SC1=S)Nc1nccs1 | 12 | 6 | 13 | 0 | 0 | .
O=C(NNC(=S)Nc1ccccc1)NNC(=S)Nc1ccccc1 | 5 | -1 | -5 | 2 | 0 | .
Cc1cc(C)nc(NC(=NCCc2c[nH]c3ccccc23)NC(=O)Nc2ccc(Cl)c(Cl)c2)n1 | 38* | 0 | -4 | 0 | 2 | 3
Cc1nnc(NC(=O)c2ccc(S(=O)(=O)N3CCCCC3)cc2)s1 | 2 | . | 3 | 1 | -4 | .
O=C(COC(=O)C1CCN(c2ccc(C(F)(F)F)cn2)CC1)NCc1ccccc1 | 1 | 0 | 3 | 2 | 2 | .

Screens as filed in PubChem BioAssay.
